A selection: hits, their analogues and other compounds. The true share with any hit is near 1.3%.
RXFP1 ag: activates the human relaxin receptor RXFP1 | Q9HBX9 | hit rate 0.3% among 370,000 | HEK293T-RXFP1 cAMP TR-FRET, 30 min; response scale: percent of porcine relaxin response, buffer zero | Potency, µM (titrated, usually from 57.5 µM), inactives show at the highest dose activation, hits mostly activators; active = well fitted activation curve with a large enough effect; inconclusive = small, poorly fitted or top-dose-only effect; also: potency is read from the fitted curve at half-maximal effect; % is scaled to controls: 0 for no effect and ±100 for the full control effect; nearly all actives have a fitted effect of over 60% in size
Target sequence (Q9HBX9 whole entry, looked up): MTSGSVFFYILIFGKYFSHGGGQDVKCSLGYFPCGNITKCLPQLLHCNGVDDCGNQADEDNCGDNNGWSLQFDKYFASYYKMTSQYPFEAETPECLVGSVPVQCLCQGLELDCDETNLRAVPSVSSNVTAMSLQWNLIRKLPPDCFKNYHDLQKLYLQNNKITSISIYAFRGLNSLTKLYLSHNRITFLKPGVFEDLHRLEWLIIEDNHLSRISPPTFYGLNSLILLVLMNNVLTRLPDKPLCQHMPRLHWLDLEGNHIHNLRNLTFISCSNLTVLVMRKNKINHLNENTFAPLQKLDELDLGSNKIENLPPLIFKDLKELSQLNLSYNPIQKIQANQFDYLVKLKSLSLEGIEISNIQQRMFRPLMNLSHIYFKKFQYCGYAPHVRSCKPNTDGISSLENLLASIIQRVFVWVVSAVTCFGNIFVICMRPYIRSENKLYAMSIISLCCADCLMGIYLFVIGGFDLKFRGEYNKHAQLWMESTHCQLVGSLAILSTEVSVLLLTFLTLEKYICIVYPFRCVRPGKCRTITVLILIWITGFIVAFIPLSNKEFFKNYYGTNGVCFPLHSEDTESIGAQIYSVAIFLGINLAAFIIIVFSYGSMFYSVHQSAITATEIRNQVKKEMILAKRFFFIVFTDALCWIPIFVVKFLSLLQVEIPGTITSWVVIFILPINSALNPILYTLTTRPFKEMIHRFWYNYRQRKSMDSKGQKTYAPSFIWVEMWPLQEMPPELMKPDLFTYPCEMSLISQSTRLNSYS
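HEK293T cells stably expressing RXFP1 were pretreated with the PDE4 inhibitor Ro 20174, exposed to compounds for 30 min at 37C, lysed, and cAMP was read by TR-FRET. Data normalized to buffer (basal) and 29 nM porcine relaxin (100%).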
Akt phos inh: blocks phosphorylation of Akt | hit rate 0.32% among 360,000 | Neuro2A IGF-stimulated pAkt S473 HTRF, 20 min; active compounds read low | activity change, % for hits at 50 µM; in the data active = activity change below about -80%; inconclusive = mostly about -51% to -80%; also: % is scaled to controls: 0 for no effect and ±100 for the full control effect
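Single-point screen (50 µM final compound) in Neuro2A cells stimulated 20 min with 6 nM IGF at 37 deg C. After lysis, Ser473-phosphorylated Akt read by HTRF (ex 330 nm, em 615/665 nm) as the 665/615 ratio.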
RXFP1 antagonist: blocks the human relaxin receptor RXFP1 | HEK293-RXFP1, relaxin-stimulated cAMP HTRF, 30 min; active compounds read low | activity change, negative = inhibition, % at 57.5 µM | hit rate 0.59% among 350,000 | AID 1259400;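 active = activity change of -60% or lower, but not beyond a set lower limit; inconclusive = change between -60% and -40%, or beyond the set limit; inactive = change above -40%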; also: % is scaled to controls: 0 for no effect and ±100 for the full control effect
gsp antag: antagonizes gsp, the McCune-Albright syndrome mutation. gsp-mutant cells, cAMP HTRF, 30 min. Potency, µM (highest dose often 76.9 µM), for the others: at the top dose activity change, negative = inhibition, most hits filed as inhibitors. hit rate 0.4% among 340,000; calls by dose curve; cell line not stated here;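 also: intracellular cAMP measured with PDE inhibitor Ro 20-1724 present during compound exposure; potency is read from the fitted curve at half-maximal effect; % is scaled to controls: 0 for no effect and ±100 for the full control effect; nearly all actives have a fitted effect of over 65% in size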
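HTRF cAMP read-out (cAMP-d2 plus anti-cAMP antibody-K in lysis buffer, 30 min RT). Before lysis, cells are exposed to compounds with […] for 30 min at 37C in DPBS containing Ca/Mg, BSA and Tween 20.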
gsp agonist: activates gsp, the McCune-Albright syndrome mutation | hit rate 0.13% among 340,000 | Potency, µM (titrated, usually from 76.9 µM), without a hit: at the highest dose activation (cAMP increase), hits mostly activators | AID 624287 | gsp mutant cells, cAMP HTRF, 30 min; active = well fitted activation curve with a large enough effect; inconclusive = small, poorly fitted or top-dose-only effect, or another doubt; inactive = no such curve, though single readings can be large or run the other way; cell line not stated here;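 also: phosphodiesterase inhibitor Ro 20-1724 added with compounds to block cAMP breakdown; potency is read from the fitted curve at half-maximal effect; nearly all actives have a fitted effect of over 60% in size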
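Cells in DMEM/10% FBS with G418 were pretreated with compounds in DMSO plus […] (300 uM stock) for 30 min at 37C. cAMP was measured by HTRF (cAMP-d2 plus anti-cAMP antibody-K) after 30 min at room temperature.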
* marks the source's active call; other numbers are inactive results; i = inactive; ? = inconclusive; · = no result shown; ! = repeats disagree; [ ] = another dose, or the depositor's remark.

SMILES	RXFP1 ag	Akt phos inh	RXFP1 antagonist	gsp antag	gsp agonist
COc1ccc(CCNS(=O)(=O)c2cccc(S(=O)(=O)N3CCCC3)c2)cc1OC	-1%	i	-11	-7%	-52%
CC(=O)N1CCN(c2cc(N3CCCC3)c(F)cc2[N+](=O)[O-])CC1	0%	i	-39	-15%	15%
Cc1ccc(N=C2NC(=O)/C(=C/C=C/c3ccco3)S2)cc1	2%	i	-67*	-11%	30%
CC(=O)N1c2ccccc2CC1C(=O)N1CCN(c2cc(Cl)ccc2C)CC1 (stereo not given)	-1%	·	-14	·	·
CCOC(=O)c1ccc(NC(=O)CCc2nc(-c3ccccc3)no2)cc1	-1%	-101%*	-17	40µM*	-19%
Cc1ccc(NC(=O)COc2ccc(N(C)C(=O)C(C)(C)C)cc2)cc1S(=O)(=O)N1CCCCC1	·	i	6	35µM*	-9%
COc1ccc(CCN2C(=O)CSC2=Nc2ccc(C(C)C)cc2)cc1OC	3%	i	-33	28µM*	-8%[15.4 µM]
Cc1ccsc1C(=O)NNC(=O)c1ccc(NS(=O)(=O)c2cccs2)cc1	3%	i	·	11µM*	-58%
Cc1sc2nc[nH]c(=S)c2c1-c1ccccc1	3%	i	-91*	-14%	9%[15.4 µM]
Cc1ccc(NC(=O)CCn2nc(-c3ccccc3)c3ccccc3c2=O)c(C)c1	6%	·	-3	·	·
COc1ccc(-n2c(SCC(=O)Nc3ccccc3)nc(O)cc2=O)cc1	-2%	i	-39	-12%	25%
COc1ccc(CCN2C(=O)/C(=C\c3ccco3)SC2=S)cc1OC	0%	i	-77*	-4%	5%
CCOC(=O)c1cc2c(=O)n3ccccc3nc2n(Cc2ccco2)c1=NC(=O)c1ccccc1OCC	28µM*	i	-5	-9%	11%[15.4 µM]
CCn1c(SCCN2CCOCC2)nc2c1c(=O)n(C)c(=O)n2C	?	i	6	0%	29%[15.4 µM]
CCc1ccc2oc(-c3ccc(OC)cc3)cc(=Nc3cccc(C(=O)O)c3)c2c1	1%	i	-33	·	16%[15.4 µM]
Fc1cccc(CNc2ncnc3ccc(-c4cccnc4)cc23)c1	1%	·	·	·	·
Cc1c(/C=N\NC(=O)C2(C)CC2(Cl)Cl)cnn1C (stereo not given)	4%	i	·	6%	-18%
O=C(CSc1ncnc2sc3c(c12)CCCCC3)NCc1ccco1	4%	i	7	3%	5%
CN(C)CCN1CCN(c2cccc(Cl)c2)C1=O	·	·	9	·	·
Fc1ccc(Nc2nc3nonc3nc2Nc2cccc(C(F)(F)F)c2)cc1	0%	·	-74*	·	·
Cc1ccc(C(=O)NCC(=O)OCCOc2cccc(Cl)c2)cc1	0%	i	-5	5%	1%[15.4 µM]
CCN(CC)S(=O)(=O)c1ccc2c(c1)N(CC(=O)NCc1ccccn1)C(=O)CO2	25µM*	i	43	-5%	?
Cc1ccsc1CN(Cc1ccco1)C(=O)c1ccc(Cl)cc1	5%	·	-74*	·	·
COc1ccc(Br)cc1CNC(=O)C1CCN(c2nnc(-n3cccc3CNc3ccc(C)cc3)s2)CC1	-3%	·	2	·	·
O=C(CN1CCCc2ccccc21)N/N=C/c1ccccc1	-1%	i	4	9%	-43%
SMILES	RXFP1 ag	Akt phos inh	RXFP1 antagonist	gsp antag	gsp agonist
COc1ccc(CCNS(=O)(=O)c2cc3c4c(c2)C(C)C(=O)N4CCC3)cc1OC (stereo not given)	-1%	i	-92*	-5%	-11%
N#CC1c2ccccc2C=CN1C(=O)N(c1ccccc1)c1ccccc1 (stereo not given)	·	i	-94*	-32%	-1%[15.4 µM]
CCCn1c(/C=C/c2cc[n+](C)cc2)nc2ccccc21	20µM*	i	16	12%	?
O=C(Nc1ccccc1)C(c1ccccc1)C1CCCC1 (stereo not given)	-2%	i	-70*	-14%	-4%[15.4 µM]
O=C(O)c1cc(-c2ccccc2)nc(-c2ccccc2)c1	3%	i	0	32µM*	-36%
COc1ccc(-c2nc(CSc3nnc(C)n4c3cc3sccc34)c(C)o2)cc1	?	·	17	·	·
OCc1ccccc1SSc1ccccc1CO	·	i	-65*	?	-2%[15.4 µM]
Cc1nn(Cc2ccccc2)c(C)c1NC(=O)CSc1nc(C2CC2)nc2c1cnn2-c1ccccc1	3%	-114%*	6	15%	-1%
COc1ccc(C(O)(CCC(C)C)C(CN2CCOCC2)c2ccccc2)cc1 (stereo not given)	5%	i	?	-25%	-35%
CCc1ccccc1NC(=O)CNC(=O)c1cc(C2CC2)nc2c1cnn2C(C)C	2%	i	5	-9%	1%

Source: PubChem BioAssay
